Compound activity as filed in PubChem BioAssay.
Sampled rows, rich in hits. Any-hit rate of the full collection: about 2.4%.
PTHR1 agonist = PTHR1 (human) receptor agonism | Q03431 | AID 743266 | HEK293 GP2 PTHR1 cells, GloSensor cAMP luminescence, 1 h | 0.075% of 410,000 active | Potency, µM (doses to about 115 µM), for the others: top-dose activation, hits mostly activators; also: potency is read from the fitted curve at half-maximal effect; nearly all actives have a fitted effect of over 55% in size
Target sequence (Q03431 whole entry, looked up): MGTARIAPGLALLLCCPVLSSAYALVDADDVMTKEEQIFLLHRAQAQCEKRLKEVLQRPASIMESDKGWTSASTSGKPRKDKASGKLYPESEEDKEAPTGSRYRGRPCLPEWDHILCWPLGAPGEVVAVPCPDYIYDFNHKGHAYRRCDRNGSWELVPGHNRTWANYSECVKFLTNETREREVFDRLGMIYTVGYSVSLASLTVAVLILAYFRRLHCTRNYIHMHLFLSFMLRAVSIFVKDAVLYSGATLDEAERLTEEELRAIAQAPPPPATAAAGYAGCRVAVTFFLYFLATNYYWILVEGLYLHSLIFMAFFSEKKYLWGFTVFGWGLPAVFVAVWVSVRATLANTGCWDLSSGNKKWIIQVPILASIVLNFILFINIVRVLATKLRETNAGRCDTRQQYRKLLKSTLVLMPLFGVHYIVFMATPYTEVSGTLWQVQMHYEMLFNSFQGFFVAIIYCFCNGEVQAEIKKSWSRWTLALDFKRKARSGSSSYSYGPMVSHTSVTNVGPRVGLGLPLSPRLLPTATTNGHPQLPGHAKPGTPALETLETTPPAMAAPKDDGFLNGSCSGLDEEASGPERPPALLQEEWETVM
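HEK-293-derived GP2 cells expressing PTHR1 and a GloSensor cAMP reporter, 3,000/well, plated overnight, given luciferin plus IBMX (each 0.5 mM as added) for 1 h at 37 °C, then compound for 1 h at 37 °C. Luminescence was read after 15 min at room temperature.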
TRHR PAM = TRH receptor (human) allosteric enhancement. TRHR cells, fluo-8 calcium fluorescence, EC20 TRH enhancement. enhancement, % at 2 µM. 0.66% of 360,000 active; in the data active = enhancement above about 30%; also: 0% is about no effect
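Enhancer read-out: after compound pinning and an initial kinetic agonist-mode read, an EC20 of TRH (10 nM final) was injected and fluo-8 calcium signal (Ex 480/Em 530) followed at 1 s/cycle for 100 cycles in TRHR-expressing cells.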
HEK293 tox = cytotoxic in the GLP-1 receptor inverse agonist counter-screen. HEK293 cAMP-luciferase reporter cells, luminescence, 24 h. Potency, µM (series often up to 38.3 µM), inactives show top-dose activity change, negative = inhibition, most hits filed as inhibitors. 0.13% of 410,000 active. AID 624418;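 also: loss of luciferase light is scored as toxicity; potency is read from the fitted curve at half-maximal effect; % is scaled to controls: 0 for no effect and ±100 for the full control effect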
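Cells in DMEM/10% Nu serum/1% pen-strep, 1536-well format. Pre-incubated 12 h, dosed with 23 nL compound, incubated a further 24 h. Luciferase detection, 12 min at room temp, luminescence.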
GLP1R inv ag = GLP-1 receptor (human) inverse agonism. HEK293 GLP-1R CRE-luciferase, luminescence, 24 h; GLP-1R form is constitutively active. Potency, µM (series often up to 38.3 µM), without a hit: top-dose activity change, negative = inhibition, hits mostly inhibitors. 1.6% of 410,000 active. AID 624417; also: potency is read from the fitted curve at half-maximal effect; % is scaled to controls: 0 for no effect and ±100 for the full control effect; nearly all actives have a fitted effect of over 55% in size
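Using stably transfected HEK293 (constitutively active GLP-1R, cAMP-luciferase reporter), compounds were incubated 24 hr and luciferase measured by luminescence.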
TRHR agonist = TRH receptor (human) agonism; activation, % at 2 µM; AID 493084; P34981; TRHR cells, calcium flux fluo-8, FDSS agonist mode; 0.18% of 360,000 active; in the data active = activation above about 30%; also: 0% is about no effect
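Fluo-8-loaded TRHR cells; 10 s baseline, compound added, kinetic Ca2+ fluorescence read 1/s, agonist mode.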
GLP-1R agonist = GLP-1 receptor (human) agonism. 0.007% of 380,000 active. Potency, µM (titrated, usually from 45.6 µM), for the others: at the highest dose activation, actives largely listed as activators. HEK293 GLP-1R CRE-luciferase, luminescence, 4-6 h; cells express a hypersensitive GLP-1R form; also: potency is read from the fitted curve at half-maximal effect; % of control where 0% means no effect
The depositor's hits bear a star; i = inactive; ? = inconclusive; . = not tested or not shown; [ ] = remark or other dose. Unless noted, calls follow the shape of the dose curve; as a rule, active = well fitted curve in the direction sought with a large enough effect; inconclusive = small, poorly fitted or top-dose-only effect, or another doubt; inactive = no such curve, though single readings can be large; an effect the other way counts as inactive or inconclusive.

SMILES	PTHR1 agonist	TRHR PAM	HEK293 tox	GLP1R inv ag	TRHR agonist	GLP-1R agonist
CCOc1cc(/C=N/NC(=O)CSc2nncn2C)ccc1OC(=O)c1ccc(Cl)cc1	-16%	30*	15%	-7%	-1	7%
CN(C(=O)COC(=O)Cc1c(F)cccc1Cl)c1c(N)n(Cc2ccccc2)c(=O)[nH]c1=O	i	1	-5%	4%	0	3%
CN1CCN(c2ncnc3scc(-c4ccccc4Cl)c23)CC1	i	0	0%	1.4µM*	0	-4%
Cc1ccc(CNC(=O)c2cn(C)c3ccc(S(=O)(=O)N(C)C4CCCCC4)cc3c2=O)cc1	-10%	0	1%	9%	0	.
COc1ccc(-c2c(-c3cc(OC)cc(OC)c3)n(C)c3ccc(-c4cccc5[nH]ccc45)cc23)cc1	-13%	8	6%	?	1	-3%
CCCS(=O)(=O)c1c(S(=O)(=O)CCC)c2cnccn2c1C(=O)c1ccc(Cl)cc1	i	33*	-3%	-28%	0	-1%
CC(=O)Nc1ccc(CN(C)c2c(C)nc3ccc(C(=O)NCCc4ccccn4)cn23)cc1	i	.	4%	-6%	.	-4%
COc1ccc(NC(=O)C2CCCN(S(=O)(=O)c3cccs3)C2)cc1OC (configuration not stated)	?	0	-5%	-6%	0	3%
COc1cc(-c2nc(-c3ccccc3)c(-c3ccc(Br)cc3)[nH]2)cc(OC)c1O	i	0	-13%	11µM*	0	.
O=C(CN1CCN(Cc2ccccc2)CC1)Nc1ccccc1-c1ccccc1	i	1	-20%	2µM*	-1	15%
COc1ccc(C2C(C#N)=C(N)Oc3cc4c(cc32)OCO4)cc1 (configuration not stated)	i	2	0%	-8%	1	14%
O=C(NNC(=O)C12CC3CC(CC(C3)C1)C2)c1ccccc1O	-1%	-6	-25%	?	0	-4%
COc1ccc(CC2(CO)CCN(CC3=Cc4cc(Cl)ccc4OC3)CC2)cc1	-29%	1	?	2.8µM*	0	16%
Cc1cccc(N(Cc2ccccc2)C(=O)CCl)c1	-51%	-8	-27%	10µM*	0	1%
C[C@H]1CN([C@@H](C)CO)C(=O)c2cccc(NC(=O)Nc3ccc(C(F)(F)F)cc3)c2O[C@H]1CN(C)C	20%	.	18%	10µM*	.	-4%
CCOc1ccc(OCCCC(=O)N(C)CC(=O)Nc2ccccc2Br)cc1	-38%	.	-2%	-24%	.	0%
CCC(=O)N1CCC1(C)C(=O)Nc1ccc(F)cc1 (configuration not stated)	-13%	.	1%	-6%	.	-3%
CSc1ncc(CN2CCc3c([nH]c4ccccc34)C2c2cccc(C)n2)cn1 (configuration not stated)	-7%	5	4%	6%	0	-1%
CCCN(CC(=O)Nc1ccccc1C)C(=O)CCCOc1ccc(Br)cc1	-23%	-6	2%	8.9µM*	0	1%
CC(C)(C)OC(=O)NCCCCCc1nnc(SCc2c(F)cccc2Cl)o1	-1%	-4	-2%	10µM*	0	14%
COc1ccc(Br)cc1-c1nc2c(c(=O)[nH]c(=O)n2Cc2ccccc2)n1C	i	-3	-5%	2%	0	15%
Cc1ccc(NC(=O)CN(C)Cc2cccs2)cc1Cl	i	33*	3%	?	0	23%
Cc1cc(C)c(C(N)=O)c(SCC(=O)c2cc(C)n(-c3cc(C)on3)c2C)n1	-82%	.	1%	0%	.	-2%
CCCOC(=O)c1ccc(Nc2c(C(=O)OCC)cnc3c(C)cc(Cl)cc23)cc1	-14%	9	4%	13%	-1	.
CC(C)COc1ccc(CSCCNC(=S)Nc2ccccc2)cc1	-57%	2	4.5µM*	3.2µM*	-2	2%
SMILES	PTHR1 agonist	TRHR PAM	HEK293 tox	GLP1R inv ag	TRHR agonist	GLP-1R agonist
COc1ccc(CCNC(=O)C2=C(C)C(=O)OC23CCCCC3)c(OC)c1OC	-22%	31*	1%	-6%	0	.
Cc1nn(-c2ccccc2)c(Cl)c1C(=O)NCC(C)C	i	-1	6%	-5%	-1	1%
Cc1ccc(-c2c(C(=O)N/N=C/c3ccc(OC(C)C)cc3)nnn2-c2nonc2N)cc1	i	33*	-10%	-22%	4	3%
CCOC(=O)c1nc(C)nc(Sc2n[nH]c(-c3cc(Cl)cc(Cl)c3)n2)c1C	-28%	4	-2%	19%	0	0%
Cc1cc(C(F)(F)F)n2[nH]c(=O)c(N=Nc3ccccc3)c2n1	18µM*	-1	?	-22%	-1	-7%
O=C(CCC1N=C2c3ccccc3N=C(SCc3ccccc3F)N2C1=O)NCc1ccccc1 (configuration not stated)	-7%	-1	32%	0%	-1	.
C=CCn1c(NCc2cc(Cl)ccc2O)nc2ccccc21	-90%	-6	-1%	11µM*	1	4%
N=c1n(CCN2CCCCC2)c2ccccc2n1CC(=O)c1ccc(Cl)c(Cl)c1	-5%	12	?	5.6µM*	-1	11%
Cc1ccc(O)c(NC(=O)C2CC(c3ccc(F)cc3)=NO2)c1 (configuration not stated)	-10%	3	0%	18%	-2	21%
COC(=O)c1cc(=O)n(Cc2cccs2)c(=Nc2ccc(F)cc2)s1	-4%	2	?	3.5µM*	0	-5%
CCOC(=O)Cn1nnnc1CN1CCN(c2ccc(OC)cc2)CC1	i	34*	4%	4%	1	21%
Cc1ccn2c(NC3CCCCC3)c(-c3cccc(SC4CCCCC4)c3)nc2c1	-46%	.	-20%	?	.	4%
Clc1ccc2c(c1)C(C1=NCCN1)c1ccccc1CS2 (configuration not stated)	-9%	2	?	3.2µM*	1	-4%
Cc1ccc(-n2nnnc2SCC(=O)NC2CCCc3ccccc32)cc1 (configuration not stated)	-10%	11	-7%	10µM*	-1	-1%
COCCN(C(=O)COC(=O)C1CC(=O)N(c2ccc(C)cc2)C1)c1c(N)n(Cc2ccccc2)c(=O)[nH]c1=O (configuration not stated)	-23%	.	5%	-4%	.	-3%
CC(Sc1nnc(-c2cccnc2)n1-c1ccccc1F)C(=O)N1CCCc2ccccc21 (configuration not stated)	.	37*	.	.	0	.
CCOC(=O)C1CCN(C(=O)C2CCN(S(=O)(=O)c3c(C)noc3/C=C/c3ccc(C)cc3)CC2)CC1	-53%	0	-5%	?	0	1%
